Pf Dd2 growth: inhibitors of Plasmodium falciparum Dd2 growth | hit rate 4.3% among 120,000 | Potency, µM (top dose mostly 28.9 µM), inactives show at the highest dose activity, negative = inhibition, hits mostly inhibitors | P. falciparum Dd2 growth, SYBR Green, 72 h; active means well fitted inhibition curve with a large enough effect;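 further: plate controls were DMSO vehicle for no effect and reference drug for full effect; nearly all actives have a fitted effect of over 65% in size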
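Readout: SYBR Green fluorescence, 485 nm excitation, 535 nm emission, after ~16 h lysis at 37C. Before that, Dd2-infected red cells (2.5% hematocrit) grew 72 h with compound, 29 uM top final concentration.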
Active calls of the source: *; i = inactive; [ ] = remark or other dose. The entries come from a sample that favours hits as a whole. Potency means the concentration at half of the fitted maximal effect.

SMILES	Pf Dd2 growth
COc1ccc(NC(=O)Cn2c(=O)n(CC(=O)NCCc3ccccc3)c(=O)c3ccccc32)cc1	19.1%
COc1ccc(NC(=O)CSc2cn(CC(=O)N3CCOCC3)c3ccccc23)cc1OC	13.0%
Cc1nnc(-c2cc(N3CCN(c4ccccn4)CC3)ccn2)n1C1CCCCC1	-4.1%[44.1 µM]
O=C(c1ccco1)N1CCCC(c2nc(CCOCC3CCOCC3)no2)C1 (stereo not drawn)	-17.9%
CN1C[C@@H](NC(=O)c2ccc(F)cc2)C[C@H]1c1nc(-c2ccc(Cl)cc2)no1	i
COc1ccc(C(=O)N2C(C(=O)N3CCOCC3)COC23CCN(C(=O)C2CCC2)CC3)cc1 (stereo not drawn)	-10.2%
COC(=O)c1ccc(NC(=O)CSc2cn(CC(=O)N3CCCCC3)c3ccccc23)cc1	-8.6%
COCCn1cc(CN2CCN(Cc3ccccc3F)CC2)ccc1=O	22.5%
COc1ccc(OC)c(NC(=O)c2cccn2-c2nnc(N3CCCCC3)s2)c1	-24.7%
COc1ccccc1C(=O)N1CCC(OC2CCN(S(C)(=O)=O)CC2)CC1	44.3%
CC1=C(C(N)=O)C(c2ccccc2F)n2nc(-c3ccc(Cl)cc3)nc2N1 (stereo not drawn)	-12.9%
Cc1n[nH]c(C)c1CCC(=O)NC1CCCc2c1[nH]c1c(Cl)cccc21 (stereo not drawn)	-13.1%
Cc1nnnn1CC(=O)N1CCCC(c2ccccc2)(c2ccccc2)C1	-7.6%
Cc1ccc(C)c(S(=O)(=O)c2nnn3c2nc(N2CCOCC2)c2ccccc23)c1	-26.8%
COc1cccc(-c2noc(CC3CCN(C(=O)c4ccc(F)c(F)c4)CC3)n2)c1	-14.5%
O=C(c1ccc2c(c1)N(Cc1cccc(Cl)c1)C(=O)c1ccccc1S2(=O)=O)N1CCCCC1	-11.2%
O=C(c1cccnc1OC1CCN(Cc2ccccn2)C1)N1CCOCC1 (stereo not drawn)	i
CCS(=O)(=O)Nc1ccc(C2(C(=O)NCc3cccc(C)c3)CCC2)cc1	-16.6%
COC[C@@H]1CCCN1Cc1cn(Cc2ccccc2)nc1-c1cc2ccccc2o1	i
COc1ccc(-c2ccc3ncc(Nc4ccccc4C)n3n2)cn1	5.62µM*
CCCOc1ccc(CN2C[C@@H](CO)[C@H](C(=O)N(C)C)C2)cc1	-17.5%
CCOC(=O)C1(Cc2cccc(OC)c2)CCCNC1 (stereo not drawn)	11.2µM*
Cc1ccc(N2C(=O)c3n[nH]c(C)c3C2c2ccc(Cl)cc2)cc1 (stereo not drawn)	-18.0%
COCCOC1CN(C2CCN(C(=O)c3cnccn3)CC2)C12CCCCC2 (stereo not drawn)	-20.8%
Cc1ccc(CN2CCCN(Cc3ccncc3)C(c3ccccc3)CC(=O)NCC2)o1 (stereo not drawn)	1.78µM*
SMILES	Pf Dd2 growth
Cc1ccc(NC(=O)Cn2cc(C(=O)c3ccco3)c3ccccc32)c(C)c1	-19.4%
COCC(=O)N1CCC(Oc2ccc(C(=O)N(C)C)cn2)CC1	i
CC1CCN(C(=O)CC(c2ccc(Cl)cc2)c2cn(C)c3ccccc23)CC1 (stereo not drawn)	7.94µM*
CC(C)(C)OC(=O)N1CCC(c2c(C(=O)NCc3ccccc3)cnn2-c2cccc(F)c2)CC1	10µM*
CS(=O)(=O)N1CC2(CCCN2Cc2ccc(Cl)cc2)Cc2ccccc21 (stereo not drawn)	-19.6%
CCC(c1cccs1)N1C(=O)[C@H]2CN(C(=O)NC)C[C@H]2C1=O (stereo partly drawn)	44.9%
CC(C)c1nc2c(c(-c3ccc(Cl)cc3)n1)CCN(Cc1cccnc1)CC2	11.2µM*
O=C(CN1C(=O)NC2(CCOCC2)C1=O)Nc1ccc(Cl)cc1F	19.2%
COCC(=O)NC1CCC12CCN(C(=O)CC1CCCC1)CC2 (stereo not drawn)	-7.0%
Cc1cc(=O)cc(C(=O)N2CCC3(CCCN(C(C)C)C3=O)C2)o1 (stereo not drawn)	-7.2%
Cc1ccccc1Cn1c2ccccc2c2cnn(CC(=O)NCCc3ccc(Cl)cc3)c(=O)c21	18.1%
CCOC(=O)c1cc(-c2ccc(C)cc2)n(CC(=O)Nc2cc(C)ccc2C)c1C	2.6%
CN1C(=O)CCC2(CNC(=O)c3ccccn3)CCC=C12 (stereo not drawn)	19.5%
COCCNC(=O)c1cc(-c2ccc(OC)cc2)nc2onc(C3CCNC3)c12 (stereo not drawn)	-23.1%
Cc1ccc(C)c(C(=O)N2CCC(C3CCN(C)CC3)C2)c1 (stereo not drawn)	15.2%
COCc1noc([C@@H]2CN(C(=O)c3cc4ccccc4[nH]3)C[C@H]2C(N)=O)n1	i
CCOc1ccc2c(c1)c(=O)c(C(=O)c1ccc(CC)cc1)cn2CC(=O)Nc1ccccc1OC	-6.8%
Cc1nc(C)c(C(=O)N2CC(C)(C)C(C)(O)C2)s1 (stereo not drawn)	-19.6%
CCN(Cc1ccccc1)C(=O)CCC[C@H]1NC[C@@H]2CC1CN(Cc1ccccc1)C2	12.6µM*
O=c1n(-c2ccc(C(F)(F)F)cc2)nc2n1CCN(Cc1ccsc1)C2	-21.3%
Oc1ccc(CCC2CCCCN2Cc2nc(Cc3cccc(F)c3)no2)cc1 (stereo not drawn)	5.01µM*
COc1ccc(CNC(=O)CC[C@]23CC[C@](C)(O)C[C@H]2C(C)(C)C[C@@H]3NC(=O)c2cccs2)cc1	i

High-throughput results (PubChem)
